Consider eight molecules from PubChem BioAssay (Tox21).

The structures appear in SMILES notation. Unmarked numbers belong to inactive results. Records with an inconclusive call do not appear. Calls of active or inactive are those of the source. Unless noted, calls come from the whole dose curve; as a rule, active = well fitted curve in the direction sought with a large enough effect in the repeat runs; inconclusive = weak or mixed curves; inactive = no such curve, though single readings can be large; an effect the other way counts as inactive or inconclusive.

Assay [1] can be described thus: A CellTox Green Cytotoxicity Assay to monitor cytotoxicity in HepG2 cells - 8 hour (AID 1224890). Note: nearly all actives have a fitted effect of over 45% in size. Put shortly: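 Real-time, homogeneous cytotoxicity readout: dead-cell DNA staining by CellTox Green in HepG2 monolayers, fluorescence measured at timed intervals up to 40 h of continuous compound exposure.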
A short description of assay [2]: qHTS assay to identify small molecule antagonists of the estrogen receptor alpha (ER-alpha) signaling pathway using the BG1 cell line in the presence of 0.1 nM 17-beta-estradiol - cell viability counter screen (AID 1259241). Note: nearly all actives have a fitted effect of over 40% in size. In short, it runs like this: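 Live-cell protease activity (CellTiter-Fluor fluorescence, 30 min) was read in the same wells after VM7Luc4E2 cells had been exposed to compounds with 0.1 nM 17beta-estradiol for 22 hr at 37C.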
Background: qHTS replaces the single test concentration by a dilution series.

Assay [3] is described as follows: qHTS assay to identify small molecule antagonists of the androgen receptor (AR) signaling pathway using the MDA cell line in the presence of 0.5 nM R1881 - cell viability counter screen (AID 1259242). Note: nearly all actives have a fitted effect of over 45% in size. In short, it runs like this: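 Cytotoxicity toward MDA-kb2 cells is measured by CellTiter-Fluor live-cell protease fluorescence after 16 hr compound exposure at 37C in the presence of 0.5 nM R1881 stimulator.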

For assay [4], the target named is Estrogen receptor (Homo sapiens) (UniProt P03372). In words: qHTS assay to identify small molecule antagonists of the estrogen receptor alpha (ER-alpha) signaling pathway using the BG1 cell line in the presence of 0.1 nM 17-beta-estradiol (AID 1259244). Note: nearly all actives have a fitted effect of over 50% in size. Note: potency is the fitted concentration of half-maximal effect. Put shortly: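 After 5 days in hormone-depleted medium (charcoal-stripped serum, no phenol red), VM7Luc4E2 cells were seeded, incubated 24 h, then co-treated with compound and 0.1 nM (final) estradiol for 22 h before luminescence detection.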
Sequence of Estrogen receptor (Homo sapiens) (P03372 whole entry, looked up): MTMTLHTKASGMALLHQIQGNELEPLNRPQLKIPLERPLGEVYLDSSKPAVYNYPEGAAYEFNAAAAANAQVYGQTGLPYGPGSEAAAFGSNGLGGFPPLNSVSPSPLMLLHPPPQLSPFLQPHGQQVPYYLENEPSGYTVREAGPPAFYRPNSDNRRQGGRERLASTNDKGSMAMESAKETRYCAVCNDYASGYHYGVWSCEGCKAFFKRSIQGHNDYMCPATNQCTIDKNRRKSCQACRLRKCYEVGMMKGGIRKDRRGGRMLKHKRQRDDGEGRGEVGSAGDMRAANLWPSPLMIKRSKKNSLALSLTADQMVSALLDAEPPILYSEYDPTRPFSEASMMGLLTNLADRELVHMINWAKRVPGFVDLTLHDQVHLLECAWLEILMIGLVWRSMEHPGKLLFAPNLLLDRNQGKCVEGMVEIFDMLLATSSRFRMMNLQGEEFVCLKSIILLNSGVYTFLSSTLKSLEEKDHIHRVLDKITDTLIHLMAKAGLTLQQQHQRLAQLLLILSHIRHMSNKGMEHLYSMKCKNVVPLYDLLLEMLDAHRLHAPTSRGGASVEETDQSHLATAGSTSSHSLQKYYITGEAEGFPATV

Assay [5] in a line: qHTS assay to identify small molecule HDAC inhibitors (AID 1259364). Note: top concentration of the series differs between compounds; nearly all actives have a fitted effect of over 45% in size. In short, it runs like this:
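Homogeneous cell-based luminescent assay of endogenous class I/II HDAC activity; HCT-116 cells, 2 h compound exposure, 30 min HDAC-Glo development at RT.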

The nature of assay [6]: qHTS assay to identify small molecule HDAC inhibitors - cell viability counter screen (AID 1259365). Note: series mostly up to about 92 µM; nearly all actives have a fitted effect of over 50% in size. Put shortly: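 HCT-116 (wild type), 1,500 cells/well, overnight 37C/5% CO2; compound in DMSO 2hr; CellTiter-Glo 30min RT; luminescence read.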
Assay [7] is described as follows: qHTS assay to identify small molecule agonists of the sonic hedgehog signaling (Shh) pathway - cell viability counter screen (AID 1259366). Note: nearly all actives have a fitted effect of over 50% in size. Put shortly:
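CellTiter-Fluor fluorescence read-out, 1 hr at 37C, added after 23hr compound exposure. Cells: 3T3 Gli1-Luc, an NIH/3T3 clone with stably integrated Gli1-Luc reporter, plated 4hr before compound.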

Assay [8] is described as follows: qHTS assay to identify small molecule antagonists of the sonic hedgehog signaling (Shh) pathway - cell viability counter screen (AID 1259367). Note: nearly all actives have a fitted effect of over 55% in size. In short, it runs like this:
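NIH/3T3-derived Gli1-Luc reporter cells (2,000 per well) rested 4 hr at 37 C, then received DMSO compounds plus conditioned medium. After 23 hr of treatment, CellTiter-Fluor was added for 1 hr at 37C and fluorescence read.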

Assay [9] is described as follows: qHTS assay to identify small molecule agonists of the sonic hedgehog signaling (Shh) pathway (AID 1259368; calls by dose curve;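 note: NIH/3T3-derived 3T3Gli1-Luc cells carrying a stable Gli1-driven firefly luciferase reporter; series mostly up to about 92 µM; nearly all actives have a fitted effect of over 15% in size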). In short, it runs like this: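 Steps: seed 3T3 Gli1-Luc cells, incubate 4 hr at 37 C, pin-transfer compounds in DMSO alongside a positive control, incubate 24 hr, add luciferase detection reagent, wait 30 min at room temperature, read luminescence.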
A short description of assay [10]: qHTS assay to identify small molecule antagonists of the sonic hedgehog signaling (Shh) pathway (AID 1259369; calls by dose curve; note: nearly all actives have a fitted effect of over 45% in size). In short, it runs like this:
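Inhibition of Shh signalling is measured as reduced Gli1-response-element firefly luciferase output in an NIH/3T3-derived stable reporter clone stimulated with conditioned medium for 24hr.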

The target in assay [11] is Estrogen receptor beta (Homo sapiens) (UniProt Q92731). Nature of the assay: qHTS assay to identify small molecule agonists of the estrogen receptor beta (ER-beta) signaling pathway (AID 1259377; active = well fitted activation curve with a large enough effect in the signal ratio in the repeat runs, not every such curve was filed as active; the % refers to the signal ratio). In short, it runs like this: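 Beta-lactamase reporter readout: fluorescence of LiveBLAzer B/G FRET substrate after 2 h at room temperature, following 16 h compound treatment of ER-beta-UAS-bla HEK293T cells at 37C in 2% charcoal-stripped FBS medium.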
Sequence of Estrogen receptor beta (Homo sapiens) (Q92731 whole entry, looked up): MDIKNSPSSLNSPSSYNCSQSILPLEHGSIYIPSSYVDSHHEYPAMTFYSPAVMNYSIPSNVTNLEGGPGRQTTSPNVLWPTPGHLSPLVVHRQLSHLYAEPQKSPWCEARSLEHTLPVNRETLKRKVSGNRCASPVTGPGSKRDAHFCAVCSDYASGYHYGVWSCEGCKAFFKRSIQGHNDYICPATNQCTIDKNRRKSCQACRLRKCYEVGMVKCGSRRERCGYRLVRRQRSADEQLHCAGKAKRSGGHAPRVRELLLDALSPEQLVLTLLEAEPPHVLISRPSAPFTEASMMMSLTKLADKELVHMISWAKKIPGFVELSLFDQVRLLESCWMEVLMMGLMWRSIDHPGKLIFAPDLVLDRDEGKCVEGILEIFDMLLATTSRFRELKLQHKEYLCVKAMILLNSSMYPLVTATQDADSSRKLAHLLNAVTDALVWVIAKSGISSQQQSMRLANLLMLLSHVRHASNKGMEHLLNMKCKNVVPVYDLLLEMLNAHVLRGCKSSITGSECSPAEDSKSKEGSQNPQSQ

Assay [12] shares this target. Nature of the assay: qHTS assay to identify small molecule antagonists of the estrogen receptor beta (ER-beta) signaling pathway (AID 1259378; active = well fitted inhibition curve with a large enough effect in the signal ratio in the repeat runs, not every such curve was filed as active; the % refers to the signal ratio). In short, it runs like this:
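ER-beta-UAS-bla HEK293T (GripTite) cells in 2% charcoal-stripped FBS medium were preincubated 6 hr at 37C, dosed with compound, then stimulated with 1 nM E2 (final) for 16 hr; beta-lactamase reporter read by B/G FRET fluorescence after 2 hr substrate loading.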

Assay [13] in a line: qHTS assay to identify small molecule agonists of the androgen receptor (AR) signaling pathway in the presence of an antagonist - cell viability counter screen (AID 1259379).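 Note: MDA-kb2 human breast cancer cells carrying an MMTV luciferase reporter; series mostly up to about 92 µM; nearly all actives have a fitted effect of over 25% in size.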 Put shortly:
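Fluorescence from CellTiter-Fluor, added after 15 hr and read 1 hr later, gave cell viability. Cells were MDA-kb2 exposed to compounds (15 concentrations) in the presence of 3.0uM nilutamide at 37C, 0% CO2.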

A short description of assay [14]: qHTS assay to identify small molecule agonists of the estrogen receptor beta (ER-beta) signaling pathway - cell viability counter screen (AID 1259380). Note: nearly all actives have a fitted effect of over 30% in size. Put shortly:
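Same-well viability counter screen. Cells: ER-beta-UAS-bla HEK293T, plated 6 hr before compound, in 2% charcoal-stripped FBS. Compound exposure 16 hr, 37C; viability by CellTiter-Glo luminescence after 30 min at room temperature.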

Assay [15] in a line: qHTS assay to identify small molecule antagonists of the estrogen receptor beta (ER-beta) signaling pathway - cell viability counter screen (AID 1259382). Note: series mostly up to about 92 µM; nearly all actives have a fitted effect of over 55% in size. In short, it runs like this:
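Following a 6 hr plating period, HEK293T cells carrying a UAS-driven beta-lactamase reporter under ER-beta control received compounds and 1nM E2 (final). After 16 hr at 37C and 2 hr substrate loading, CellTiter-Glo luminescence indicated viability.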

The target of assay [16] is Estrogen receptor (Homo sapiens) (UniProt P03372). In words: qHTS assay to identify small molecule agonists of the estrogen receptor alpha (ER-alpha) signaling pathway in the presence of an antagonist (AID 1259383; calls by dose curve; note: top concentration of the series differs between compounds; nearly all actives have a fitted effect of over 15% in size). Put shortly:
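Cells are hormone-deprived for 5 days (charcoal-stripped FBS, no phenol red), plated for 24hr, spiked with 10.0nM ICI-182,780, then dosed at 15 concentrations. After 22hr at 37C, ONE-Glo luminescence reports ERE-luciferase activity.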

The nature of assay [17]: qHTS assay to identify small molecule agonists or antagonists of the thyroid stimulating hormone receptor (TSHR) signaling pathway - wild type cell line counter screen (AID 1259384; calls by dose curve). In short, it runs like this:
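Wild-type HEK293 cells were plated 18 h at 37 C/5% CO2, pin-dosed with compound plus Ro20-1724 medium, held 30 min at room temperature, then given cAMP-d2 and anti-cAMP-cryptate; fluorescence was read after 1 h. Fifteen concentrations, triplicate.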

Assay [18] in a line: qHTS assay to identify small molecule phospholipidosis (PLD) inducers (AID 1259344; active = well fitted curve in the direction sought with a large enough effect; an effect the other way counts as inactive or inconclusive). Put shortly: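 HepG2 cells on collagen I, attached 4 h at 37 C, were co-treated with compound and LipidTOX Red dye for 24 h at 37 C, then fixed with paraformaldehyde plus Hoechst 33342 and imaged by high-content microscopy for phospholipid accumulation.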
% is set by controls: 0 for no effect and ±100 for the full control effect.

For `CCCCCCCCCCCCCCN(C)C`, in assay [1], the cytotoxicity increase is -1.47% [at 15.8 µM]. The activity change, negative = cytotoxicity in assay [2] was 0.479% [at 19 µM]; in assay [6] it was 3.73% [at 19 µM]; in assay [13] it was -0.611% [at 19 µM]; in assay [14], -12.9% [at 19 µM]; in assay [15] it was -7.95% [at 19 µM]. Moreover, the viability change, negative = cytotoxic in assay [3] is -2.29% [at 19 µM]; in assay [7] it was -0.743% [at 19 µM]; in [8], 4.21% [at 19 µM]. The figures for the activity change, negative = inhibition in [4], in assay [5] and in assay [10] were 15.5% [at 19 µM], 1.53% [at 19 µM] and 19.6% [at 19 µM], respectively. In addition, the activity change in [9] is 1.14% [at 18.9 µM, active compounds read high]. The activation is -2.25% [at 19 µM] in assay [11] and 2.36% [at 19 µM] in [16]. The activity, negative = inhibition in assay [12] is 3.58% [at 19 µM]. For the same molecule, the cAMP activity change in [17] is -2.36% [at 18.9 µM, active compounds read high].
`CCCc1nc2c(C)cc(-c3nc4ccccc4n3C)cc2n1Cc1ccc(-c2ccccc2C(=O)O)cc1`: the Potency result in assay [1], in [2], in assay [3], in assay [4], in [18] and in [5] was “inactive” in each case. For the same molecule, the Potency entry in assay [6], in assay [9], in assay [10], in assay [12], in assay [13] and in assay [15] was “inactive” in each case. For the same molecule, the Potency result in assay [16] and in assay [17] was “inactive” each time.
As to `CNc1c2c(nn1C)CCCC2`, the Potency result in [1], in assay [2], in assay [3], in assay [4], in assay [18] and in assay [5] was “inactive” in each case. Besides, the Potency result in assay [6], in assay [7], in assay [8], in assay [9], in assay [10] and in assay [12] was “inactive” each time. The Potency result in [13], in assay [14], in assay [15], in [16] and in [17] was “inactive” in each case.
For `CC(C)C(O)C(C)(C)CO` (stereo not given), the Potency result in [1], in assay [2], in assay [3], in assay [5], in [6] and in assay [7] was “inactive” throughout. Besides, the Potency result in assay [8], in assay [9], in assay [10], in assay [15], in assay [16] and in assay [17] was “inactive” throughout. In assay [4], the Potency was 9.99 µM (active).
In the case of `CC(=O)C(=O)CC(C)C`, the Potency result in assay [1], in assay [2], in [3], in [4], in assay [5] and in [6] was “inactive” each time. The Potency entry in assay [7], in assay [8], in assay [9], in [10], in assay [13] and in assay [14] was “inactive” each time. In addition, the Potency result in [15], in assay [16] and in assay [17] was “inactive” in each case.
For `CC(=O)OCCC1CCCCC1`, the Potency result in [1], in assay [2], in assay [3], in assay [4], in assay [5] and in assay [6] was “inactive” throughout. For the same molecule, the Potency entry in [8], in assay [9], in [10], in assay [11], in assay [12] and in assay [13] was “inactive” in each case. The Potency result in assay [14], in assay [15] and in assay [16] was “inactive” in each case.
In the case of `CCC(CO)(CO)[N+](=O)[O-]`, the Potency entry in [1], in assay [2], in [3], in assay [4], in assay [5] and in assay [6] was “inactive” each time. In addition, the Potency entry in assay [7], in [8], in [9], in assay [10], in assay [13] and in [14] was “inactive” in each case. Besides, the Potency entry in [15] and in [16] was “inactive” each time.
`CC(CO)(CO)C(=O)O`: the Potency entry in [1], in assay [2], in assay [3], in assay [4], in assay [5] and in assay [6] was “inactive” in each case. For the same molecule, the Potency result in [8], in assay [9], in assay [10], in assay [11], in [12] and in [13] was “inactive” each time. Besides, the Potency entry in [14], in [15] and in assay [16] was “inactive” in each case.
